Eya2 phos inh: inhibitors of human Eya2 phosphatase activity; Potency, µM (series often up to 76.9 µM), usual class: inhibitors; 330,000 compounds, 0.006% hits; AID 488837; recombinant Eya2, OMFP fluorescence dephosphorylation (OMFP is methylfluorescein phosphate); O00167
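Eya2 protein (added as 0.2 uM solution) was preincubated with compound for 10 min at ambient temperature in 50 mM HEPES pH 7.5, 50 mM NaCl, 5 uM MgCl2, 0.05% BSA, 1 mM DTT. OMFP (added at 50 uM) then reacted 10 min; fluorescence read at 485/525 nm.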
uPA surface inh: inhibitors of cell surface uPA generation | cell surface uPA generation assay, qHTS | Potency, µM (titrated, usually from 38.3 µM), hits mostly inhibitors | 330,000 compounds, 0.31% hits; active means well fitted inhibition curve with a large enough effect; inconclusive means small, poorly fitted or top-dose-only effect; inactive means no such curve, though single readings can be large or run the other way; tested in mouse RAW 264.7 cells; further: nearly all actives have a fitted effect of over 55% in size
L3MBTL1 block: L3MBTL1 (human) inhibition; 230,000 compounds, 0.66% hits; Q9Y468; Potency, µM (series often up to 57.1 µM), usual class: inhibitors; AlphaScreen L3MBTL1–H3K9me1 peptide binding; AID 485360; further: nearly all actives have a fitted effect of over 60% in size
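Read-out is AlphaScreen signal from streptavidin donor and nickel chelate acceptor beads (10 ug/mL final each) bridging L3MBTL1 (50 nM) and biotinylated K9-monomethylated H3(1-15) peptide (75 nM), after 30 min compound exposure at room temperature.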
USP2a inh: USP2a (human) protease inhibition. O75604. USP2 core, Ub-CHOP2 coupled fluorogenic reporter, 485/531. Potency, µM (doses to about 38.3 µM), usual class: inhibitors. 330,000 compounds, 0.01% hits
Target sequence (O75604 whole entry, looked up): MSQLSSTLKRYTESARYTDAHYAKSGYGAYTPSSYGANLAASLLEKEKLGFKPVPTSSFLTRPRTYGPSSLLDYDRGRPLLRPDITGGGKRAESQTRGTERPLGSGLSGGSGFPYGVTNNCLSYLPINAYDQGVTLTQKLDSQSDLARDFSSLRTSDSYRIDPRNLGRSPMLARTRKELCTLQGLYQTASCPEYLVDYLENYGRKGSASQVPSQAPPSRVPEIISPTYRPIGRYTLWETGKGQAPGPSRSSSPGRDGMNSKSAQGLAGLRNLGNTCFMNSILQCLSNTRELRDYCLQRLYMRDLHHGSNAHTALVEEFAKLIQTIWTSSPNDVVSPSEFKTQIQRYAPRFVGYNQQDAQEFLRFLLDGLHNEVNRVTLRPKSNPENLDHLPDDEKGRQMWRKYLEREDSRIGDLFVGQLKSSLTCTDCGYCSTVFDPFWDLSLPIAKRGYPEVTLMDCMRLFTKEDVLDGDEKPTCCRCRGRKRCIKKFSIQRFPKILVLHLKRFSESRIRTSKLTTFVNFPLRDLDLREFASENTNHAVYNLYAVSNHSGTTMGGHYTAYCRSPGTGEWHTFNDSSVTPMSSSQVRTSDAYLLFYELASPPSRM
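USP2 core (10nM final) preincubated 30min RT with compound in 20mM Tris-HCl pH 8.0, 2mM CaCl2, 2mM beta-mercaptoethanol, 0.05% CHAPS; 25nM Ub-CHOP2 plus 25nM reporter substrate added, fluorescence (Ex485/Em531) read after 60min.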
Six1-Eya2 blk: inhibitors of human Six1/Eya2 interaction. 360,000 compounds, 0.56% hits. AlphaScreen GST-Six1/His-Eya2 binding, biochemical; hits give low values. activity change, % (no concentration beside the values). AID 651725; in the data active means activity change below about -65%; inconclusive means mostly about -30% to -63%
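AlphaScreen luminescence read after one hour at 37 °C in darkness. Pin-transferred compounds met GST-Six1 and His-Eya2 protein (5X stock 250 nM/500 nM) plus glutathione donor and Ni-chelate acceptor beads (5X, 50 ug/mL).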
CtBP-E1A blk: blocks the CtBP interaction with E1A; activity change, % (no concentration beside the values); AID 651724; AlphaScreen GST-E1A/His-CtBP binding, 1536-well; hits give low values; 340,000 compounds, 0.49% hits; in the data active means activity change below about -65%; inconclusive means mostly about -30% to -63%
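In 5 uL wells, 23 nL compound meets equimolar GST-E1A and His-CtBP (5X stock 125 nM each) for 2 h, 37 °C. Beads (5X, 50 ug/mL) then 1 h, 37 °C, dark.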
Hits are given with their value; . = inactive; ? = inconclusive; / = not tested or not shown; ! = a repeat was not active. In the library only some 1.2% were active in any assay of this set; here they are far more common. Unless noted, the call rests on the fitted dose curve; in most records, active means well fitted curve in the direction sought with a large enough effect; inconclusive means small, poorly fitted or top-dose-only effect, or another doubt; inactive means no such curve, though single readings can be large; an effect the other way counts as inactive or inconclusive.

SMILES | Eya2 phos inh | uPA surface inh | L3MBTL1 block | USP2a inh | Six1-Eya2 blk | CtBP-E1A blk
COc1c(C)cc(C(=O)C2CCCN(C(=O)c3snnc3C)C2)cc1C (centres undefined) | . | . | . | . | . | .
Cc1ccc(OCC(=O)NCCNC(=O)c2cnccn2)cc1 | . | . | / | . | . | .
COc1cc(S(=O)(=O)N2CCOCC2)ccc1NC(=O)COC(=O)COc1ccccc1 | . | . | . | . | . | .
Cc1ccc(C)c(NC(=O)CCC(=O)N/N=C/c2cc([N+](=O)[O-])ccc2O)c1 | . | . | . | . | -86 | /
O=C(NCCN1CCC(n2c(=O)[nH]c3ccccc32)CC1)c1ccc(Cl)cc1Cl | / | / | / | / | . | .
COCCNC(=O)c1ccc2c3n(nc2c1)-c1ccccc1CO3 | . | 3.98µM | / | . | . | .
CCn1c(C)cc(/C=C2/SC(=O)N(C(C)C(=O)OC)C2=O)c1C (centres undefined) | . | . | . | . | ? | .
COc1ccccc1N1CCN(C(=O)CCC(=O)Nc2nnc(C(C)C)s2)CC1 | . | . | / | . | . | .
Oc1cccc(/C=N/NC(=S)NCCN2CCOCC2)c1O | . | ? | 10µM | . | -69 | -94
CC(C)(C)c1ccc(C(=O)Nc2nnc(SCC(=O)NCC3CCCO3)s2)cc1 (centres undefined) | . | 0.89µM | / | . | . | .
O=C(/C=C/c1ccco1)Nc1cccnc1Cl | . | . | . | . | . | /
CC1CCC(NC(=O)C2CCN(S(=O)(=O)c3ccc4nc5c(c(C(=O)O)c4c3)CC(C)CC5)CC2)CC1 (centres undefined) | . | . | / | . | . | /
O=C(O)CC/C(=C\c1cc([N+](=O)[O-])ccc1Cl)c1nc2ccccc2s1 | . | . | . | . | . | .
CC[C@]12c3[nH]c4cc(-c5ccco5)ccc4c3CCN1C(=O)[C@@H](CC(=O)NCCC1=CCCCC1)C[C@@H]2C(=O)N1CCN(C(=O)c2ccco2)CC1 | . | . | 20µM | . | . | .
O=C(COC(=O)/C=C/C(=O)N1CCN(c2ccccc2)CC1)NC(c1ccccc1)c1ccccc1 | ? | 6.3µM | / | . | . | .
O=C(CCC(=O)Nc1ccccc1Cl)NNC(=O)COc1ccc([N+](=O)[O-])cc1 | . | . | . | . | . | .
COc1ccc(S(=O)(=O)Nc2cc(SCC(=O)O)c(O)c3ccccc23)cc1 | . | 11µM | / | . | ? | /
O=[N+]([O-])c1c(Nc2ccccc2O)cc(Cl)c2nonc12 | . | . | ? | . | . | .
CN(C)CCNc1cccc2sc3ccc(O)cc3c(=O)c12 | / | / | / | / | ? | -66.7
O=C(N/N=C/c1cc([N+](=O)[O-])ccc1O)c1ccncc1 | . | . | ? | . | -90 | /
COC(=O)COc1ccc(/C=C2\SC(=O)N(CC(=O)Nc3ccccc3F)C2=O)cc1 | . | . | . | . | . | .
Cc1cc(Br)c(OCc2ccc(C(=O)N/N=C/c3ccc[nH]3)cc2)c(Br)c1 | . | 0.18µM | . | . | . | .
Cc1nccc(-c2cccc(NC(=O)c3ccccc3Cl)c2)n1 | . | . | . | . | . | /
CC(=O)Nc1ccc(C=CC=Cc2cccc([N+](=O)[O-])c2)cc1 | / | . | / | / | . | .
Cc1[nH]c2ccc3ncccc3c2c1C | . | . | . | . | . | .
SMILES | Eya2 phos inh | uPA surface inh | L3MBTL1 block | USP2a inh | Six1-Eya2 blk | CtBP-E1A blk
CCOC(=O)C1(Cc2ccc(OC)cc2)CCN(C(=O)c2ccc3[nH]ccc3c2)CC1 | . | 11µM | ? | . | . | .
CN(C)CCNc1ccc2nnn3c4ccc(O)cc4c(=O)c1c23 | / | . | / | / | -76.6 | .
O=C(CCc1ccccc1)NCC(c1ccco1)N1CCc2ccccc21 (centres undefined) | . | 3.2µM | . | . | . | .
Cc1cc(C(=O)N/N=C/c2cc(Br)ccc2OC(=O)c2ccccc2Cl)n[nH]1 | . | . | . | . | ? | .
O=C(O)c1cc2c(ncc3c(=O)n(-c4ccccc4)[nH]c32)s1 | / | / | / | / | -75 | -68
COc1ccc(CN(CCN(C)C)c2ccccn2)cc1 | . | . | . | . | . | .
C=CC(=O)Oc1ccc(N2Cc3ccccc3C2=O)cc1 | / | 5µM | / | / | . | /
O=C(N/N=C/c1c(O)ccc2ccccc12)Nc1ccccc1 | / | . | / | / | . | /
COc1ccc(C(=O)N/C(=C\c2ccco2)C(=O)NCCCn2ccnc2)cc1 | . | . | . | . | . | .
C[C@@H]1CN([C@@H](C)CO)C(=O)c2cc(NS(=O)(=O)c3ccc(Cl)cc3)ccc2O[C@H]1CN(C)Cc1ccncc1 | . | . | . | . | . | .
C[C@H](CO)N1C[C@H](C)[C@@H](CN(C)Cc2ccncc2)Oc2c(NS(=O)(=O)c3ccccc3)cccc2C1=O | . | . | . | . | . | .
CS(=O)(=O)c1ccc(Nc2nc(C(N)c3ccccc3)cs2)cc1 (centres undefined) | / | / | / | / | . | .
COCCNC(=S)Nc1cc2oc3ccccc3c2cc1OC | . | . | / | . | . | .
COc1ccc(N2CCC(CNC(=S)Nc3cc(C)cc(C)c3)C2)cc1 (centres undefined) | . | . | / | . | -66 | -70
CCc1nc2c(OCc3ccc(C(=O)N(C)C)cc3)cccn2c1N(C)C(=O)Nc1ccccc1OC | / | / | / | / | . | .
O=C(N/N=C/c1cc([N+](=O)[O-])ccc1O)c1cccc2cc[nH]c12 | . | 4.5µM | . | . | -70 | -93
Cc1nccn1CC(=O)N/N=C/c1ccccc1O | . | . | . | . | -81 | -96
O=C(Nc1nc(-c2ccccn2)cs1)c1ccc(-c2ccccc2F)o1 | . | . | ? | . | ? | -69.8
O=C(Nc1nc(-c2ccccn2)cs1)c1cc(Cl)ccc1[N+](=O)[O-] | . | . | 10µM | . | -91 | ?
Clc1cc2cccnc2c2ncccc12 | . | . | 10µM | . | -67 | -96
O=C(N/N=C/c1ccccc1O)c1cc[n+]([O-])cc1 | . | . | / | . | -78 | -94
Cc1ccc([C@H]2C[C@H](n3cc(COC(=O)c4ccccc4)nn3)[C@@H](O)CN2C(=O)C2CCCCC2)cc1 | / | / | / | / | . | .
COC(=O)c1c(C)[nH]c(C(=O)OCC(=O)c2ccc(C)s2)c1C | . | . | . | . | . | .
Cc1nc2cc(-c3ccsc3-n3c(C)ccc3C)[nH]n2c(=O)c1Cl | . | . | / | . | -78 | ?
O=C(O)C1Nc2c(Cl)cc(Cl)cc2C2C=CCC12 (centres undefined) | . | . | 3.55µM | . | ? | .
COc1cccc(CNc2ccc(N3CCCCC3)cc2)c1OC | . | . | 20µM | . | -66 | ?
O=C(CN1C(=O)NC2(CCCCCCC2)C1=O)Nc1ccc(Br)cc1Br | . | . | . | . | . | .
CCN(CC)S(=O)(=O)c1ccc(OC)c(NS(=O)(=O)Cc2ccccc2)c1 | . | . | . | . | . | .

Bioassay records deposited in PubChem by National Center for Advancing Translational Sciences (NCATS).
